Rows were chosen to be rich in hits. Some 20% of all compounds tested hit in one or more screens of this group.
Cycloheximide cs: Cycloheximide Counterscreen for Small Molecule Inhibitors of Shiga Toxin. cell reporter, cycloheximide protein synthesis inhibition counterscreen. max response, %. actives 12% (n = 300,000). AID 2314, 2010; in the data active means max response mostly above about 13%, no sharp cut-off; inactive means mostly below about 14%; further: read at 38.3 µM for the half of the compounds with a filed dose; 0% is about no effect
Pf growth 96h: Primary qHTS for delayed death inhibitors of the malarial parasite plastid, 96 hour incubation; P. falciparum luciferase reporter growth, 96 h; Potency, µM (top dose mostly 28.7 µM), for inactives: at the highest dose activity change, negative = inhibition, usual class: inhibitors; actives 6.9% (n = 320,000); further: potency means the concentration at half of the fitted maximal effect; on the % scale 0 is the no-effect control and ±100 the full control effect
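Two parasite generations (96 h, 37 C, 5% CO2) of compound exposure in infected erythrocytes (0.05% parasitemia, 2% hematocrit). Luciferase-reporter P. falciparum; decreased luminescence indicates inhibited growth, aimed at apicoplast-acting delayed death.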
HCMV inh: qHTS Assay for inhibitors of the human cytomegalovirus (HCMV); HFF cells, HCMV-luciferase reporter, 72 h; stronger effect = lower value; activity change, negative = inhibition, % at 57.5 µM; actives 4.5% (n = 410,000); AID 1259415, 2018; in the data active means activity change below about -60%; inconclusive means no clear call, values can overlap the other calls; inactive means above about -39%; further: on the % scale 0 is the no-effect control and ±100 the full control effect
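HFF cells seeded 16 h at 37C, treated with compounds, infected with luciferase-reporter HCMV at MOI 1 PFU/cell; luciferase read at 72 h post infection, normalized to buffer-only and Salinomycin controls.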
Pf growth 48h: Primary qHTS for delayed death inhibitors of the malarial parasite plastid, 48 hour incubation; P. falciparum luciferase growth in erythrocytes, 48 h; Potency, µM (top dose mostly 28.7 µM), inactives show at the top dose activity change, negative = inhibition, usual class: inhibitors; actives 5.9% (n = 310,000); further: potency means the concentration at half of the fitted maximal effect; on the % scale 0 is the no-effect control and ±100 the full control effect
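A one-generation exposure of luciferase-tagged malaria parasites in RPMI 1640/Albumax erythrocyte culture, 37 C and 5% CO2. Inhibition is inferred from decreased luminescence after adding detection reagent.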
Shiga inhibitor: A qHTS for Small Molecule Inhibitors of Shiga Toxin. inhibition, % at 38.7 µM. AID 2315, 2010. actives 9.2% (n = 290,000). Vero cells, Shiga toxin protein synthesis inhibition reporter; in the data active means inhibition mostly above about 28%, no sharp cut-off; inactive means mostly below about 43%; further: 0% is about no effect
Starred values were filed as active, the others as inactive; i = inactive; ? = inconclusive; / = no result shown; [ ] = dose if it differs, or a comment. Unless noted, the call rests on the fitted dose curve; in most records, active means well fitted inhibition curve with a large enough effect; inconclusive means small, poorly fitted or top-dose-only effect, or another doubt; inactive means no such curve, though single readings can be large or run the other way.

SMILES	Cycloheximide cs	Pf growth 96h	HCMV inh	Pf growth 48h	Shiga inhibitor
O=C(NC(=S)Nc1ccccc1F)C1CCCCC1	57.0*	?	112.9	-16.3%	61.0
Oc1c(C(c2ccc(Cl)cc2)N2CCCC2)cc(Cl)c2cccnc12 (centres undefined)	4.8	1.85µM*	?	3.29µM*	2.1
O=c1[nH]c2cc3c(cc2cc1CN(Cc1nnnn1CC1CCCO1)C1CCCC1)OCO3 (centres undefined)	16.4	10.4µM*	-11.4	31.8%	-2.4
Cc1cc(C)n(-c2nc3ccccc3[nH]c2=O)n1	6.5	-7.1%	49.1	-3.5%	13.5
Cc1ccc(C2c3c(-c4ccccc4O)n[nH]c3C(=O)N2CCCO)cc1 (centres undefined)	/	/	22.5	/	/
Clc1ccc2c(c1)-c1c(cnc3cc(-c4ccccc4)nn13)CO2	/	/	9.6	/	/
O=C(CN1C(=O)NC2(CCCC2)C1=O)N1CCN(S(=O)(=O)c2cccc(F)c2)CC1	1.0	20.0%	-2.1	3.2%	-26.6
O=C(NC(=S)Nc1cccc(Cl)c1Cl)C1CC1	13.6	3.2%	-28.0	11.7µM*	14.4
CCOc1ccc(S(=O)(=O)Nc2cnc3ccccc3c2)cc1	-1.7	-23.5%	-79.4*	5.9%	1.9
Cn1c(=O)c2nc(SCC(=O)Nc3ccc(Cl)c(Cl)c3)n(C)c2n(C)c1=O	/	/	-12.1	/	/
COc1cc(C=O)ccc1OCC(=O)N1CCCC1	-1.2	9.28µM*	-5.7	2.9%	-6.1
CC(OC(=O)c1cc(S(=O)(=O)N(C)C)ccc1N1CCCC1)C(=O)NCc1ccccc1 (centres undefined)	-1.5	-19.1%	-4.6	0.0%	-8.9
CCOc1ccc(NC(=O)CNC(=O)c2nn(-c3ccc(OC)cc3)c(=O)c3ccccc23)cc1	-1.6	-9.9%	-64.7*	9.28µM*	3.2
Cc1ccccc1-c1cc(C(=O)NCc2cccs2)nn1CC1CC(c2cccc([N+](=O)[O-])c2)=NO1 (centres undefined)	/	2.08µM*	-5.6	3.29µM*	/
CN(C)c1ccc(C(CNS(=O)(=O)c2ccc(Cl)cc2)N2CCOCC2)cc1 (centres undefined)	/	/	-4.1	/	/
COc1ccccc1OCC(=O)Nc1cccc(-c2nnc(-c3ccco3)o2)c1	35.6*	31.7%[5.75 µM]	120.8	?	81.9*
CCOC(=O)c1c(C)n(-c2ccccc2)c2ccc(O)cc12	4.2	5.86µM*	?	?	21.8
CCOC(=O)c1c(C)[nH]c(C(=O)OCC(=O)N2CCN(S(=O)(=O)c3ccccc3)CC2)c1C	-2.9	-60.3%	4.9	/	-7.9
Cc1c(NS(=O)(=O)c2ccccc2)cc(C(C)C)c(O)c1S(=O)(=O)c1ccc(Cl)cc1	/	/	-37.1	/	/
CCOC(=O)c1c(-c2ccccc2)oc2ccc(OCC(O)CNCCN(C)C)cc12 (centres undefined)	-15.2	?	-8.3	2.08µM*	-25.4
CC(C)(C)c1ccccc1NC(=S)NC1CCCCC1	-3.0	9.28µM*	-1.5	?	15.1
CC(/C=C/c1ccc(OCc2ccccc2)cc1)=N\O	60.2*	24.2%	33.2	233.0%	77.5*
COc1ccc(CNC(=O)COC(=O)c2cccc(S(=O)(=O)N3CCOCC3)c2)cc1	/	?	-4.7	-24.5%	/
COc1ccc(-c2nc(-c3ccc(Br)o3)no2)cc1OC	19.0*	?	-3.7	74.6%	35.4*
Cc1ccc(S(=O)(=O)NCc2ccccc2)cc1C(=O)N(C)CC(=O)Nc1ccccc1Br	/	/	5.8	/	/
SMILES	Cycloheximide cs	Pf growth 96h	HCMV inh	Pf growth 48h	Shiga inhibitor
CC1=C(C(=O)Nc2ccccc2C(=O)NC2CCC(C)CC2)SCCO1 (centres undefined)	16.0*	?	-34.1	-16.7%	25.5
O=S1(=O)[C@H]2C[C@@H]3C=C[C@@]2(CN1Cc1cccc(F)c1)O3	-1.4	?	-17.5	-1.0%	-6.2
Oc1c(C(c2ccccn2)N2CCC(Cc3ccccc3)CC2)cc(Cl)c2cccnc12 (centres undefined)	13.3	0.0%	-89.5*	2.94µM*	47.9
CCN(CC)C(=O)CC(c1ccc(N(C)C)cc1)c1c(O)cc(OC)cc1OC (centres undefined)	-0.6	?	-20.9	?	-2.5
COc1ccc(C#Cc2c(-c3ccccc3)n(C)c3ccccc23)cc1	/	/	-0.2	/	/
O=c1[nH]c(Nc2ccccn2)cc2ccccc12	/	/	47.5	/	/
COc1cccc(-c2nc(-c3ccc(Br)o3)no2)c1	53.7*	i	108.7	-87.0%	108.0*
Cc1ccc(C)c(N2CCN(C(=O)c3cnn(C(C)(C)C)c3C3CCN(C(=O)OC(C)(C)C)CC3)CC2)c1	/	/	7.3	/	/
O=C(Nc1nc2c(F)cc(F)cc2s1)C1CC1	44.1*	83.1%	11.5	85.9%	84.7*
Cc1sc(NC(=O)Cc2ccc3c(c2)OCO3)nc1-c1ccc2c(c1)CCN2C(=O)c1ccc(F)cc1	-4.5	4.7%	-34.6	9.28µM*	-7.8
C/C(=N/NC(=O)c1cnccn1)c1cccs1	39.7*	102.9%	46.0	134.2%	93.1*
O=C(COC(=O)Cc1ccsc1)Nc1ccc(Cl)cn1	/	-12.6%	-3.4	5.6%	/
O=C(O)c1cccc(S(=O)(=O)Nc2ccc([N+](=O)[O-])cc2O)c1	-3.0	49.1%	-34.9	6.7%	-11.9
CCn1c2c(c(=O)n3ncc(C(=O)Nc4cc(Cl)ccc4OC)c13)CN(Cc1ccc(OC)cc1)CC2	/	/	-11.0	/	/
COc1ccc(NC(=O)Cn2c(=O)n(Cc3ccco3)c(=O)c3cc(OC)c(OC)cc32)cc1	/	/	-97.0*	/	/
COC(=O)[C@]1(Sc2ccc(OC)cc2)CC(=O)N[C@@H]1c1ccc(OC(C)C)c(OC)c1	/	/	-9.0	/	/
CCc1ccc2oc(=O)cc(CN3CCN(c4ccc(F)cc4)CC3)c2c1	5.7	?	-20.3	?	-20.0
CCOc1ccc(S(=O)(=O)Nc2nc3ccccc3nc2Cl)cc1	0.8	25.1%	-33.5	23.6%	1.3
COc1ccc(/C=N/NC(=O)CN2CCSCC2)c(OC)c1	-2.9	28.3%	-22.4	15.7%	15.5
COC(=O)C[C@@H]1OC[C@H](C(C)C)N1S(=O)(=O)c1ccc(C)cc1	/	/	68.6	/	/
CCn1cc(Br)c(-c2nc3ccccc3c(=O)n2N)n1	27.3*	24.9%	76.4	49.6%	75.4*
O=[N+]([O-])c1ccc2c(c1)S(=O)(=O)C=C2	-9.0	/	/	/	-14.9
